Structures are written as SMILES. Values joined by “and” are separate entries in the source; they are usually repeats but may differ in a detail not shown here. Equal values may be shown once. This is part of a sample that, as a whole, favours compounds with a hit. Of some 83,000 tested, about 20% had one in any assay.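 Percent growth is the endpoint: 0 to 100 indicates growth inhibition (40 means 60% inhibition), 0 means no net growth, and negative values indicate cell death.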 Active and inactive are the calls of the source. How the source made its calls: active means growth percent below 10; inactive means the rest.

Some test systems named below: UO-31 renal; TK-10 renal; ACHN renal; CAKI-1 renal; A498 renal; CCRF-CEM leukemia; MOLT-4 leukemia; SN12C renal; EKVX NSCLC; SK-MEL-2 melanoma.
Holding throughout (assay): NCI-60 one-dose screen, 48 h (100 = growth as untreated, 0 = no growth, -100 = all killed)
What all share (conditions): 10 µM unless noted

As for `CCCCCCCCCCCCSC(=N)N`, the growth with UO-31 renal was -27.2% (active); with TK-10 renal, 87.4% (inactive); with ACHN renal, -12.6% (active); in the test on CAKI-1 renal, -7.66% (active); in the test with A498 renal, 80.8% (inactive); in the test on CCRF-CEM leukemia it was -22.8% (active). Further, in the test with MOLT-4 leukemia, the growth is -37.1% (active).
For `COC(=O)Nc1nc2ccc(C3(c4ccc(F)cc4)OCCO3)cc2[nH]1`, the growth in the test with SN12C renal is 41.4% (inactive); in the test on UO-31 renal, 55.4% (inactive); in the test with TK-10 renal it was 47.2% (inactive); in the test with ACHN renal it was 41.9% (inactive); in the test with CAKI-1 renal, 40.8% (inactive); in the test on A498 renal, 4.58% (active). In addition, the growth with CCRF-CEM leukemia was 5.57% (active); in the test on MOLT-4 leukemia, 21.8% (inactive).
With `CN(C)c1ccc(/C=C/c2cc[n+](C)c(/C=C/c3ccc(N(C)C)cc3)c2)cc1`, the growth was 13.5% (inactive) with SN12C renal; -11.4% (active) with UO-31 renal; 0.183% (active) in the test with TK-10 renal; 14.6% (inactive) in the test with ACHN renal; -4.63% (active) in the test on CAKI-1 renal; -10.3% (active) with A498 renal. Further, the figures for the growth in the test on CCRF-CEM leukemia and with MOLT-4 leukemia were 6.95% (active) and -26.5% (active), respectively.
As for `Cc1ccc2cccc(OC(=O)Nc3cccc(C(F)(F)F)c3)c2n1`, the growth in the test on SN12C renal is 61.5% (inactive); in the test with UO-31 renal it was 35.8% (inactive); in the test on TK-10 renal it was 83% (inactive); in the test on ACHN renal, 36.4% (inactive); in the test with CAKI-1 renal, 35.4% (inactive); in the test with A498 renal it was 66.3% (inactive). Besides, the growth in the test with MOLT-4 leukemia is 40.4% (inactive).
For `CC1=CC(=NC(=O)CBr)C=C/C1=N\S(=O)(=O)c1ccccc1`, the growth with UO-31 renal is 73.1% (inactive); in the test on TK-10 renal, 79.2% (inactive); with ACHN renal, 46.9% (inactive); in the test on A498 renal it was 97.2% (inactive); in the test on CCRF-CEM leukemia it was 12.2% (inactive); with MOLT-4 leukemia it was 43.7% (inactive).
As to `S=C(S)OCN1CCOCC1`, the growth in the test with EKVX NSCLC is 97.4% (inactive); in the test on SN12C renal it was 103% (inactive); in the test on UO-31 renal, 75.9% (inactive); with TK-10 renal, 97.9% (inactive); with ACHN renal, 100% (inactive); in the test with CAKI-1 renal, 92.6% (inactive). Besides, the growth was 70.6% (inactive) with A498 renal, 59% (inactive) in the test on CCRF-CEM leukemia and 92.5% (inactive) in the test on MOLT-4 leukemia.
Take `CC(=O)OC1CC2CCC1(C)C2(C)C` (stereo not given): the growth was 102% (inactive) in the test on EKVX NSCLC; 98.6% (inactive) in the test with SN12C renal; 87.3% (inactive) with UO-31 renal; 106% (inactive) in the test with TK-10 renal; 96.7% (inactive) in the test on ACHN renal; 92.6% (inactive) in the test on CAKI-1 renal. Further, the figures for the growth with A498 renal, in the test on CCRF-CEM leukemia and with MOLT-4 leukemia were 108% (inactive), -45% (active) and 112% (inactive), respectively.
Take `c1csc(-c2[nH]nc3c2CCc2ccccc2-3)c1`: the growth in the test on SN12C renal is 93.5% (inactive); in the test on UO-31 renal it was 53.8% (inactive); with TK-10 renal, 27.8% (inactive); in the test on ACHN renal, 82.3% (inactive); in the test with CAKI-1 renal, 79% (inactive); in the test with A498 renal, 77.7% (inactive). Further, the growth is 98.1% (inactive) in the test with CCRF-CEM leukemia and 69.6% (inactive) in the test with MOLT-4 leukemia.
Regarding `O=Nc1ccc2ccccc2c1O`, the growth was 64.1% (inactive) in the test on EKVX NSCLC; 42.4% (inactive) in the test on SN12C renal; 79.8% (inactive) in the test on UO-31 renal; 9.55% (active) in the test with TK-10 renal; 69.1% (inactive) in the test on ACHN renal; 78.1% (inactive) with CAKI-1 renal. In addition, the growth in the test with A498 renal was 95.3% (inactive); in the test on CCRF-CEM leukemia, 64.5% (inactive); in the test with MOLT-4 leukemia it was 91.2% (inactive).
As for `O=C1C=CC(=O)N1c1cccc2c1CCCC2`, the growth in the test with SN12C renal is 97.2% (inactive); with UO-31 renal, 87.9% (inactive); with TK-10 renal, 102% (inactive); with ACHN renal, 79.3% (inactive); in the test with CAKI-1 renal, 82.3% (inactive); in the test with A498 renal it was 96.2% (inactive). Further, the results for the growth in the test on CCRF-CEM leukemia and in the test with MOLT-4 leukemia were 9.65% (active) and 74.2% (inactive), respectively.
For `CCSc1nc2ccccc2o1`, the growth is 104% (inactive) in the test on EKVX NSCLC; 88.9% (inactive) with SN12C renal; 79.4% (inactive) in the test on UO-31 renal; 102% (inactive) with TK-10 renal; 99% (inactive) in the test on ACHN renal; 87.9% (inactive) with CAKI-1 renal. In addition, the figures for the growth in the test on A498 renal, in the test with CCRF-CEM leukemia and in the test with MOLT-4 leukemia were 83.6% (inactive), 97.5% (inactive) and 100% (inactive), respectively.
As to `CCCCCCN(CCCCCC)CCCNc1nccc2ccccc12`, the growth was 21.4% (inactive) with SK-MEL-2 melanoma; 15.2% (inactive) in the test with UO-31 renal; 39.8% (inactive) in the test with TK-10 renal; 19.2% (inactive) with ACHN renal; 21.4% (inactive) with CAKI-1 renal; 12.4% (inactive) in the test on CCRF-CEM leukemia. In the test on MOLT-4 leukemia, the growth is 11.8% (inactive).
Regarding `CCCCCCCCCCCCNCCCc1ccccc1`, the growth in the test with SN12C renal was 62.9% (inactive); in the test with UO-31 renal it was 60.8% (inactive); in the test with TK-10 renal it was 104% (inactive); in the test with ACHN renal it was 78.1% (inactive); in the test with CAKI-1 renal it was 93% (inactive); with A498 renal, 76.5% (inactive). Further, the growth was 48.9% (inactive) with CCRF-CEM leukemia and 54.8% (inactive) in the test on MOLT-4 leukemia.
`C[C@@H]1CCC([C@@H](C)[C@H]2CC[C@H]3[C@@H]4CC[C@H]5C[C@@H](O)CC[C@]5(C)[C@H]4CC[C@]23C)=NC1`: the growth with TK-10 renal was 27.5% [100 µM] (inactive) and -69% [100 µM] (active).
On the same count and under the same terms, next, `O=C(/C=C/c1ccccc1)CCC1C(=O)c2ccccc2C1=O`: 105% [100 µM] (inactive) and 77.6% [100 µM] (inactive).
The same measure, in the same setting: next, `COc1ccc(OC)c(Cc2cnc3nc(N)nc(N)c3c2C)c1`: 27.5% [100 µM] (inactive) and -100% [100 µM] (active).
Same read-out and setting: next, `Cn1c(COC(=O)NC2CCCCC2)c(COC(=O)NC2CCCCC2)c2ccc3cc(Cl)c(Cl)cc3c21`: -93.7% [100 µM] (active).
In the case of `O=Cc1ccc(-c2ccc(-c3ccc(CO)s3)o2)s1`, the growth with TK-10 renal was -35% [100 µM] (active) and -93.3% [100 µM] (active).
For `C=C(CO)C(=O)OC1CC(=C)C2CC(O)C(C)C2C2OC(=O)C(=C)C12` (stereo not given), in the test on TK-10 renal, the growth was 103% [100 µM] (inactive) and -92% [100 µM] (active).
With `On1c(-c2ccccc2)nc2ccccc2c1=S`, the growth with TK-10 renal was 1.71% [100 µM] (active) and -38.8% [100 µM] (active).
For the compound `COc1ccc2nc3c4c(nccc4c2c1)-c1ncccc1C3=O`, the growth in the test with TK-10 renal was -90.7% [50 µM] (active) and -100% [50 µM] (active).
On the same count and under the same terms, next, `CC1=CC[C@@H]2[C@@H](CC[C@@]2(C)O)C(C)(C)[C@H]1CC[C@@H]1[C@@]2(C)CCC(=O)C(C)(C)O[C@@H]2CC[C@]1(C)O`: 10.2% [100 µM] (inactive) and -99.3% [100 µM] (active); `CCOC(=O)C1C(C(C)C)C2(C#N)C(=N)OC1(C)C2(C#N)C#N` (stereo not given): 5.66% [100 µM] (active) and -73.8% [100 µM] (active).
On the same count and under the same terms, next, `CC1=CC[C@@H]2[C@@H](CC[C@@]2(C)O)C(C)(C)[C@H]1CC[C@@H]1[C@@]2(C)CC[C@@H](O)C(C)(C)O[C@@H]2CC[C@]1(C)O`: 12.5% [100 µM] (inactive) and -92.2% [100 µM] (active); `Cc1ccc(NC(=S)C#N)cc1Cl`: 7.58% [100 µM] (active) and -53.9% [100 µM] (active); `COc1c(/C=C/C=O)cc2c(c1OC)OCO2`: -2.29% [100 µM] (active) and -52.3% [100 µM] (active).
Same read-out and setting: next, `CN1CCc2cc3c(c4c2C1C(O)c1ccccc1-4)OCO3` (stereo not given): 9.4% [100 µM] (active) and -86.5% [100 µM] (active); `C=C1C(=O)C2=CC1CCC(=O)C1(C)CCC(OC(C)=O)C(C)(C)C1CC2O` (stereo not given): -96% [100 µM] (active) and -89.5% [100 µM] (active); `C=C(C)C1CC2(C)C(C)CC(O)CC2C(OC(=O)C=C(C)C)C1O` (stereo not given): 17.2% [100 µM] (inactive) and 48.8% [100 µM] (inactive).
Consider `Cc1ccc(/C=N/Nc2cc(C)c3cccc(C)c3n2)s1`, for which the growth in the test with TK-10 renal is -67.1% [100 µM] (active) and -100% [100 µM] (active).
